Assay [1] in a line: stimulators of nuclear beta-catenin in C2C12, primary screen, imaging, WNT3A-conditioned medium, mouse C2C12, NPC library (AID 1117326; in the data active = nuclear beta-catenin stimulation mostly above about 4.2%, no sharp cut-off; inactive = mostly below about 10%). The settings on record: stronger effect = higher value.
A short description of assay [2]: stimulators of insulin release from INS-1E, primary screen, cell-based, 5 mM glucose, NPC library (AID 1117329;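 active = compound raises insulin release from rat beta cells at 5 mM glucose, no numeric limit stated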). The settings on record: rat INS-1E insulin secretion, at 10 µM, stronger effect = higher value.
The nature of assay [3]: growth inhibition of GSK3B-pretreated HCT116 cells – cell-based, CellTiter-Glo, 0.2 to 20 µM (AID 1117336;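 active = compounds lowering colon cancer cell viability after pretreatment blocking the GSK3B kinase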). The settings on record: HCT116 viability after GSK3B inhibitor, at 20 µM, stronger effect = higher value. A general note: In ATP-based viability assays light output follows the ATP content of the culture.
A short description of assay [4]: inhibition of endothelial tube formation, primary screen, imaging, VEGF stimulated, CD31 staining, tube area, NPC library (AID 1117340;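 active = compound that reduces growth-factor-driven endothelial tube area in a mixed cell culture, no cutoff stated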). The settings on record: VEGF-stimulated ADSC/ECFC co-culture, at 10 µM, stronger effect = higher value.
Assay [5] can be described thus: glucagon-like peptide 1 release enhancers, primary assay, NCI-H716 cell line, NPC library (AID 1117341;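 active = compound raises GLP1 secretion from the human gut endocrine cells, with no numeric limit stated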). The settings on record: NCI-H716 cells, at 10 µM, stronger effect = higher value.
A short description of assay [6]: HCT116 colon cancer cell growth inhibition, primary screen, CellTiter-Glo luminescence, NPC library (AID 1117342;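 active = compounds that lower survival of HCT116 colon cancer cells in the luminescence readout, no numeric limit stated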). The settings on record: at 20 µM (top of the series).
Assay [7] is described as follows: CellTiter-Glo luminescent readout of SW480 viability loss, NPC library primary (AID 1117343). The settings on record: CellTiter-Glo luminescence; at 20 µM (top of the series).
A short description of assay [8]: decreased DLD-1 cellular survival, CellTiter-Glo luminescent readout, NPC compound collection, primary HTS (AID 1117346;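 active = compounds that lower survival of DLD-1 colon cancer cells in the luminescence readout, no cutoff given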). The settings on record: DLD-1 viability, CellTiter-Glo luminescence; at 20 µM (top of the series).
Assay [9] is described as follows: kinase inhibitors against Plasmodium liver-stage infection, cell-based, known kinase inhibitor set, luminescence, hepatoma host viability (AID 624392; call rule not given here;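 note: infected cells incubated roughly two days before readout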). The settings on record: Plasmodium liver stage in hepatoma cells, luciferase luminescence, concentration not given here; liver cell % of control: measured here: host liver cell viability; parasite % of control: stronger effect = lower value.

The nature of assay [10]: modulators of glucocorticoid suppression of NF-kB, cell-based, luciferase, IL-1B stimulus, dexamethasone (AID 624486; call rule not given here;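 for percent of negative control (+Dex): 100% = mean signal of vehicle control wells on the plate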). The settings on record: NF-kB luciferase reporter, IL-1B + dexamethasone, luminescence; percent of negative control (+Dex): actives lie on both sides, concentration not given here; z-score: measured here: IL-1B alone, no Dex. (In general: Reporter assays use an easily measured gene product as a stand-in for the process of interest.)

Assay [11] is described as follows: kinase inhibitors altering Pseudomonas killing of worms, whole organism (AID 651566; call rule not given here;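 note: tested at 14 µM; sign flipped so higher z means a lower ratio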). The following applies: C. elegans killed by P. aeruginosa, survival ratio.
The nature of assay [12]: activators of macrophage pro-inflammatory response, cell-based, murine, luminescence (AID 652131; call rule not given here). The following applies: murine macrophage pro-inflammatory reporter, stronger effect = higher value.
For assay [13], the target named is Cellular tumor antigen p53 (Homo sapiens) (UniProt P04637). As to the kind of experiment: kinase inhibitors altering GFP-p53 stability in HPV16-positive cells, imaging, known kinase inhibitor set, EGFP/DsRed ratio (AID 1053116; call rule not given here;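 note: cells exposed to compounds for 24 h at 37 °C before reading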). The following applies: stronger effect = higher value; EGFP object count: measured here: GFP-p53 positive objects count.
Cellular tumor antigen p53 (Homo sapiens), sequence (P04637 whole entry, looked up): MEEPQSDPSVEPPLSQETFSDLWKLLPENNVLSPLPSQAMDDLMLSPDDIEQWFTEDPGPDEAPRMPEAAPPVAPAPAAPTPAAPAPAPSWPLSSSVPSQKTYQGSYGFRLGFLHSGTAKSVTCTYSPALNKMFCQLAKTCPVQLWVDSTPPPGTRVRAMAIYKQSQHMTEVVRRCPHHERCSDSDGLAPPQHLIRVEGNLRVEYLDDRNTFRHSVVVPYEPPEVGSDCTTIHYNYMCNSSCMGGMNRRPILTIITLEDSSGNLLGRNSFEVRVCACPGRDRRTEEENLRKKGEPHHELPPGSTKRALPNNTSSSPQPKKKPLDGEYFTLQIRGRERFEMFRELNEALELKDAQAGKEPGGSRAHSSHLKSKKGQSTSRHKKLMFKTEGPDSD
The nature of assay [14]: IRF3 reporter activation in THP-1 macrophages, cell-based, PMA-stimulated THP-1, luminescence (AID 1053176; call rule not given here). The following applies: PMA-differentiated THP-1, IRF3 reporter luminescence; stronger effect = higher value.
Assay [15] is described as follows: survival rescue of mitochondrial mutant cells in low glucose, primary screen, MELAS cybrids, Rieske KO mouse fibroblasts, CellTiter-Glo (AID 1508586;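 active = mean z-score across replicates of 1.96 or higher in either the MELAS or the Rieske mutant cell line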;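 note: z relative to plate mean and SD of compound and empty wells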).

Calls of active or inactive are those of the source.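 Rule for the calls, unless noted: active = compounds that lower viability of the colon cancer cells in the luminescence readout, with no numeric limit stated; inactive = the rest.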

With `CCCOC(=O)c1cncn1C(C)c1ccccc1` (centres undefined), the nuclear beta-catenin stimulation is 3.6% (inactive) in [1] (at 10 µM) and 0.7% in assay [1] (stimulation, at 2 µM). Besides, the insulin secretion stimulation in assay [2] was 4.8% (inactive). Moreover, the viability decrease in assay [3] was -12.2% (inactive). In assay [4], the tube area decrease is -7.5% (inactive). The GLP1 secretion stimulation in [5] is 1.9% (inactive). Moreover, the inhibition of viability in assay [6] was 11% (inactive). For the same molecule, the viability decrease (inhibition) in [7] was -24.3% (inactive); in assay [8], 18.7% (inactive).
With `CC1(C)S[C@@H]2[C@H](N)C(=O)N2[C@@H]1C(=O)O`, the nuclear beta-catenin stimulation in assay [1] (at 10 µM) was 0.4% (inactive); in assay [1] (stimulation, at 2 µM) it was 3%. Further, in assay [2], the insulin secretion stimulation is -0.3% (inactive). Moreover, the viability decrease in assay [3] is -4.5% (inactive). Besides, in [4], the tube area decrease was 7.5% (inactive). Also, in assay [5], the GLP1 secretion stimulation is 0% (inactive). Moreover, the inhibition of viability in assay [6] was 2.1% (inactive). In addition, the viability decrease (inhibition) in [7] was 6.9% (inactive); in assay [8], -4.4% (inactive).
On to `Nc1ccc(Cl)cc1C(=O)c1ccccc1F`, for which the nuclear beta-catenin stimulation in assay [1] (at 10 µM) is 2.3% (inactive); in [1] (stimulation, at 2 µM), 4.2%. In addition, in assay [2], the insulin secretion stimulation is 5% (inactive). Moreover, in assay [3], the viability decrease is 23.5% (inactive). In addition, the tube area decrease in assay [4] is 25.4% (inactive). In [5], the GLP1 secretion stimulation is 21.1% (active). Also, the inhibition of viability in [6] is 44.6% (inactive). The viability decrease (inhibition) is 61.9% (active) in assay [7] and 12.8% (inactive) in assay [8].
As to `COP(=S)(OC)Oc1ccc(S(N)(=O)=O)cc1`, the nuclear beta-catenin stimulation in [1] (at 10 µM) was 0.4% (inactive); in assay [1] (stimulation, at 2 µM) it was 1.1%. Also, the insulin secretion stimulation in [2] was -1.7% (inactive). Also, in assay [3], the viability decrease was -4.35% (inactive). In [4], the tube area decrease is -30.3% (inactive). In assay [5], the GLP1 secretion stimulation is 1.6% (inactive). Besides, the inhibition of viability in assay [6] is -18.1% (inactive). Further, the values for the viability decrease (inhibition) in assay [7] and in assay [8] were 4.3% (inactive) and -0.7% (inactive), respectively.
In the case of `CC(C)NCC(O)c1ccc([N+](=O)[O-])cc1` (centres undefined), the nuclear beta-catenin stimulation in assay [1] (at 10 µM) was -2.4% (inactive); in assay [1] (stimulation, at 2 µM), -1%. In addition, in assay [2], the insulin secretion stimulation was 5.1% (inactive). The viability decrease in [3] is -1% (inactive). In addition, the tube area decrease in [4] is 15% (inactive). For the same molecule, the GLP1 secretion stimulation in assay [5] was -0.9% (inactive). In addition, in assay [6], the inhibition of viability was 17.5% (inactive). In addition, the viability decrease (inhibition) in assay [7] is 33.9% (active); in assay [8] it was 1.9% (inactive).
In assay [9], `O=C(NC1NNC2NNC(c3cccnc3)CC21)C1CC1` (centres undefined) came in with a liver cell % of control of 79.6%. Besides, the parasite % of control in [9] is 32.1% (inactive). Also, the percent of negative control (+Dex) in assay [10] was 166% (active). Moreover, the z-score in assay [10] was -0.58; in assay [11], -1.13 (inactive); in assay [12], 4.01 (inactive); in [15] (MELAS cybrid survival, CellTiter-Glo 48 h, stronger effect = higher value), -1.09 (inactive); in [15] (Rieske KO mouse fibroblast survival, CellTiter-Glo 72 h), -0.386. For the same molecule, the EGFP object count in [13] came to 52. Further, in [13], the EGFP/DsRed ratio is 0.68 (active). The fraction signal in assay [14] was 0.001 (inactive).
`N[C@@H](Cc1ccc(Oc2cc(I)c(O)c(I)c2)c(I)c1)C(=O)O`: the nuclear beta-catenin stimulation in [1] (at 10 µM) is 0.6% (inactive); in assay [1] (stimulation, at 2 µM) it was -0.5%. Besides, in assay [2], the insulin secretion stimulation is 2.2% (inactive). Besides, the viability decrease in assay [3] is 48.2% (inactive). For the same molecule, the tube area decrease in assay [4] is 34.7% (inactive). In addition, the GLP1 secretion stimulation in [5] was -3.9% (inactive). For the same molecule, in assay [6], the inhibition of viability is 39.6% (inactive). The viability decrease (inhibition) in assay [7] is 36.1% (inactive); in [8], -13.1% (inactive).
`C[N+](C)(C)CCOC(=O)C(O)(c1ccccc1)c1ccccc1`: the nuclear beta-catenin stimulation in assay [1] (at 10 µM) was -1.8% (inactive); in [1] (stimulation, at 2 µM), -0.5%. Besides, the insulin secretion stimulation in [2] is 1.1% (inactive). In addition, the viability decrease in assay [3] is 98.1% (active). Besides, the tube area decrease in assay [4] was -29.2% (inactive). The GLP1 secretion stimulation in assay [5] is -2.6% (inactive). Moreover, in [6], the inhibition of viability is 96.5% (active). For the same molecule, the viability decrease (inhibition) is 98.8% (active) in assay [7] and 102% (active) in assay [8].

The record behind these values is PubChem BioAssay.
